Data on 59 molecules can be found in PubChem BioAssay AID2006 (Sanford-Burnham Center for Chemical Genomics, 2009).

Out of some 290,000 compounds screened, about 1,000 (0.34%) were called active. Rule as the data show it: active = inhibition above about 50% (passing the limit was not always enough); inconclusive = no clear call, values can overlap the other calls. Many of the other results were omitted from the sample, so actives are more common in it than they were.

The assay has as its target SUMO-conjugating enzyme UBC9 (Homo sapiens) (UniProt P63279). Kind of assay: blockers of SAE1/SAE2–UBC9 SUMO transfer – biochemical, HTRF, uHTS, primary screen (AID 2006). Conditions: HTRF SUMOylation assay, SAE1/SAE2 + UBC9, in vitro, at 35 µM, stronger effect = higher value.

SUMO-conjugating enzyme UBC9 (Homo sapiens), sequence (P63279 whole entry, looked up): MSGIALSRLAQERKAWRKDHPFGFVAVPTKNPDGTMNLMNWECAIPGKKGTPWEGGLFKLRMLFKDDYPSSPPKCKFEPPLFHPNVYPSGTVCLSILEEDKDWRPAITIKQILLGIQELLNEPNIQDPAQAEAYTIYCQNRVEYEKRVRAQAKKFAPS

As for `CC(=O)Nc1ccc(S(=O)(=O)Nc2cc(C)cn(Cc3ccc(C)cc3)c2=O)cc1`, the inhibition is 14.3% (inactive).
Same read-out and setting: to `Cc1cc(/C=C2\SC(=O)N(C)C2=O)c(C)n1-c1cccc(C(=O)O)c1` belongs 0.8% (inactive); to `O=c1c(-c2ccccc2)coc2cc(O)ccc12`, 20.1% (inactive); to `O=C(Nc1ccc(N2CCCC2=O)cc1)c1cncc(Br)c1`, -7.3% (inactive).
Take `CC(=O)Oc1ccc2c(C)c(CC(C)O)c(=O)oc2c1` (configuration not stated): the inhibition is 52.6% (active). Also, the inhibition (average of repeat tests) was found to be 46.3%.
On to `O=C1/C(=C/c2coc3ccc(O)cc3c2=O)SC(=S)N1c1ccccc1`, for which the inhibition is 57% (active). Moreover, the inhibition (average of repeat tests) came out at 34.2%.
With `CCCCCC(=O)Nc1ccc(-c2cn3cccnc3n2)cc1`, the inhibition is 50.5% (active). Besides, the inhibition (average of repeat tests) came out at 60.8%.
In the case of `CC(=O)N1c2ccc(S(=O)(=O)N3CCCC(C(=O)Nc4cccc(F)c4)C3)cc2CC1C` (configuration not stated), the inhibition is 12.3% (inactive).
For `CN1CCN(c2ccc(S(=O)(=O)Nc3ccccc3)cc2[N+](=O)[O-])CC1`, the inhibition is 21.3% (inactive).
The same measure, in the same setting: to `CC1CCCCC1NC(=O)CSc1nnc(-c2ccncc2)n1CCCN(C)C` (configuration not stated) belongs 8.9% (inactive); to `Nc1ccc2nc3c(=O)[nH]c(=S)[nH]c3nc2c1`, 93.4% (active); to `CCC(CC)C(=O)Nc1ccc(S(=O)(=O)Nc2nccs2)cc1`, 14.7% (inactive).
For the molecule `Cc1ccc(N2NC(=O)/C(=C/C=C/c3ccco3)C2=O)cc1C`, the inhibition is -18.1% (inactive).
Still for that read-out and setting: the same measure for `CCN1CC=C2C(C#N)=C(N)C(C#N)(C#N)[C@H](c3ccoc3)[C@H]2C1`: 67.7% (active); for `COC(=O)c1cccc(C(=O)N2CCC(CCC(=O)NCc3ccc(F)cc3)CC2)c1`: 7.8% (inactive).
In the case of `CCOC(=O)c1sc2nc(CSc3ccccc3)[nH]c(=O)c2c1C`, the inhibition was 25.9% (inactive).
For the molecule `COc1ccc(NC(=O)CN(C)CC(=O)Nc2cccc(C(F)(F)F)c2)cc1`, the inhibition is 0.2% (inactive).
On the same count and under the same terms, the same measure for `O=C(Nc1ccc2nccnc2c1)c1ccco1`: 28.4% (inactive); for `CN(C)[C@@H]1C(=O)C(C(N)=O)=C(O)[C@@]2(O)C(=O)C3=C(O)c4c(O)ccc(Cl)c4[C@@H](O)[C@H]3C[C@@H]12`: 62.8% (active); for `C=CCN(CC=C)S(=O)(=O)c1ccc(C(=O)Nc2nc3c(s2)CCc2ccccc2-3)cc1`: -14.9% (inactive).
The same measure, in the same setting: to `O=C(NCCN1CCCC(O)C1)c1cc(COc2c(F)cccc2F)on1` (configuration not stated) belongs 1.7% (inactive); to `COc1ccc(CNC(=O)c2ccc(Br)s2)cc1OC`, 0.1% (inactive); to `CC1=C(C(=O)OC2CCCCC2)C(c2cccnc2)n2ncnc2N1` (configuration not stated), -7.1% (inactive).
Take `Cc1nn(C)c(Cl)c1CN1CCC(n2nccc2NC(=O)C2CCCC2)CC1`: the inhibition is 3.6% (inactive).
The same measure, in the same setting: to `CCCCN(C)CCCNC(=O)c1cc(-c2cccs2)nc2ccccc12` belongs 20.3% (inactive); to `CCOC(=O)c1ccc[n+](CC(=O)Nc2ccccc2OC(F)F)c1`, -3.9% (inactive); to `Cc1ccc(-c2nc(SCC(=O)Nc3ccccc3OC(F)F)c3c(C)c(C(=O)O)sc3n2)cc1`, 77.1% (active).
Same read-out and setting: the same measure for `COc1cccc(C(=O)c2cc3ccc(O)cc3oc2=O)c1`: 16.5% (inactive).
Turning to `N#CC1(NC(=O)COC(=O)CCN=C2NS(=O)(=O)c3ccccc32)CCCCC1`, the inhibition was 2.6% (inactive).
Still for that read-out and setting: to `COc1ccc(C(=O)Nc2ncc3c(n2)-c2ccccc2CC3)cc1` belongs 6% (inactive).
Still for that read-out and setting: to `COc1ccccc1NC(=O)C1CCCN1S(=O)(=O)c1ccc(Cl)cc1` (configuration not stated) belongs -4.9% (inactive); to `C/C(=N/Nc1nc(-c2ccccc2)c(CC(=O)O)s1)c1ccccc1`, 7% (inactive).
For `O=c1c(/C=N/O)coc2ccc(Cl)cc12`, the inhibition is 8.4% (inactive).
Same read-out and setting: to `Oc1ccc(C2Nc3cccc4cccc(c34)N2)cc1` belongs 31.7% (inactive).
The same measure, in the same setting: to `COc1cc2c(cc1OC)C(C(=O)Nc1cc(C)c(OC)c(C)c1)CC(=O)N2` (configuration not stated) belongs 1.4% (inactive); to `CCC(C)(C)NC(=O)C(c1ccc(OC)cc1)N(C(=O)CCC(=O)Nc1cc(C)on1)c1ccc(OC)cc1OC` (configuration not stated), 6% (inactive).
Still for that read-out and setting: to `O=[N+]([O-])/C=C/c1ccc2c(ccn2Cc2ccccc2)c1` belongs 19.7% (inactive); to `Cc1cc(C)nc(N/N=C/c2c(CO)cnc(C)c2O)n1`, -3.1% (inactive); to `Cc1ccc(NS(=O)(=O)c2ccc(-c3coc(C)n3)cc2)c(C)c1`, -8.6% (inactive).
Take `O=C(CN1CCC(NC(=O)C2CC2)CC1)Nc1ccccc1[N+](=O)[O-]`: the inhibition is 2.3% (inactive).
The same measure, in the same setting: to `CCc1ccc(-c2cc(C(=O)NCc3ccco3)c3ccccc3n2)s1` belongs 59.3% (active).
Take `CCOc1ncccc1C(=O)NCCc1ccc(OC)cc1`: the inhibition was -5.7% (inactive).
Turning to `Cc1cc(C)c(S(=O)(=O)c2ccc(F)cc2C)c(=O)[nH]1`, the inhibition is 14.5% (inactive).
The same measure, in the same setting: the same measure for `CCOc1ccc(OCc2ccc(C(=O)N(C)c3ccccc3)o2)cc1`: 5% (inactive).
Turning to `O=[N+]([O-])C(=c1ccc2c(c1)N1C3=C(CCCC3)CC3CCCCC31N=2)[N+](=O)[O-]` (configuration not stated), the inhibition is 57.5% (active).
Still for that read-out and setting: the same measure for `Cc1ccc(CNC(=O)Cc2cn(C)c3ccccc23)cc1`: -1.9% (inactive); for `COCC(C)OC(=O)c1c(N)n(CCCN2CCOCC2)c2nc3ccccc3nc12` (configuration not stated): 48.2% (inactive).
In the case of `COc1c(O)ccc2c1CN1CCc3cc4c(cc3C1C2)OCO4` (configuration not stated), the inhibition is 12.8% (inactive).
Same read-out and setting: the same measure for `Cc1ccc(NS(=O)(=O)c2ccc3c(c2)n(C)c(=O)c(=O)n3C)c(C)c1`: 9% (inactive); for `N#Cc1ccc(Oc2ccc(C(F)(F)F)cc2NC(=O)c2ccc(F)cc2)cc1`: -26.5% (inactive); for `Cc1ccc(C2Nc3cccc4cccc(c34)N2)cc1`: 8.5% (inactive).
On the same count and under the same terms, to `O=C(CN1CCN(c2ccc(O)cc2)CC1)Nc1cc(S(=O)(=O)N2CCOCC2)ccc1Cl` belongs 25.4% (inactive).
The same measure, in the same setting: the same measure for `COc1cc(/C(=C/c2ccccc2)c2ccccc2)c2c(c1)oc1ccccc12`: 12.7% (inactive).
For `CCc1nn(CCCC(=O)NC(C)c2ccccc2)c(=O)c2cc3occc3n12` (configuration not stated), the inhibition was 10.2% (inactive).
Same read-out and setting: to `CC(C)(C)NC(=O)CN(Cc1cccs1)C(=O)CNS(=O)(=O)c1ccccc1` belongs 5.5% (inactive).
Same read-out and setting: to `C/C(=C/c1ccccc1)C(=O)N1CCN(c2ccccc2)CC1` belongs 16.7% (inactive); to `CCc1c(C)nc(N)n2c(SCC(=O)NC3CCCCC3)nnc12`, -11.4% (inactive); to `CC(C)c1ccc2c(c1)c(SC(C)(C)C)c(CC(C)(C)C(=O)O)n2Cc1ccc(Cl)cc1`, 52.2% (active).
The same measure, in the same setting: to `CCn1cc(CN2CCN(CC(C)(C)C)C(CCO)C2)c2ccccc21` (configuration not stated) belongs 5.7% (inactive).
